These results are taken from PubChem BioAssay (Tox21).

Unmarked numbers belong to inactive results. Inconclusive results are not listed. Activity calls are given as the source filed them. The call rests on the fitted dose curve; in most records, active means well fitted curve in the direction sought with a large enough effect in the repeat runs; inconclusive means weak or mixed curves; inactive means no such curve, though single readings can be large; an effect the other way counts as inactive or inconclusive.

The nature of assay [1]: A CellTox Green Cytotoxicity Assay to monitor cytotoxicity in HEK293 cells - 40 hour (AID 1224871). Further: nearly all actives have a fitted effect of over 45% in size. An outline of the steps: (§1)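 Cytotoxicity was tracked continuously in HEK293 cells by a DNA-binding dye excluded from viable cells. Compounds were transferred in DMSO 5 h after seeding; fluorescence was recorded at intervals up to 40 h.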
Assay [2] is described as follows: qHTS RealTime-Glo MT Cell Viability Assay in HEK293 cells - 16 hour (AID 1224872). Further: nearly all actives have a fitted effect of over 50% in size. Further: potency means the concentration at half of the fitted maximal effect. The essentials: (§2)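 Assay medium contained NanoLuc luciferase plus cell-permeant prosubstrate, added with HEK293 cells at 600 cells/well. After 5 h at 37 C/5% CO2 compounds were added; plates stayed at 37 C for 40 h with serial luminescence reads.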
Background: qHTS replaces the single test concentration by a dilution series.

Assay [3] is described as follows: qHTS RealTime-Glo MT Cell Viability Assay in HEK293 cells - 40 hour (AID 1224874). Further: nearly all actives have a fitted effect of over 50% in size. Further: potency means the concentration at half of the fitted maximal effect. The note with it: RealTime-Glo luminescence; max response: active compounds read low. An outline of the steps:
(§3)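 Nonlytic bioluminescent viability monitoring. HEK293 at 600 cells/well with reagent; 5 h settle; compound transfer by pintool; plates held at 37 C and read at set time points.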

Assay [4] in a line: A CellTox Green Cytotoxicity Assay to monitor cytotoxicity in HEK293 cells - 24 hour (AID 1224875). Further: series mostly up to about 77 µM; nearly all actives have a fitted effect of over 45% in size. The essentials: as §1
Assay [5] is described as follows: A CellTox Green Cytotoxicity Assay to monitor cytotoxicity in HepG2 cells - 16 hour (AID 1224876). Further: nearly all actives have a fitted effect of over 45% in size. The essentials:
(§4)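 Real-time, homogeneous cytotoxicity readout: dead-cell DNA staining by CellTox Green in HepG2 monolayers, fluorescence measured at timed intervals up to 40 h of continuous compound exposure.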

The nature of assay [6]: qHTS RealTime-Glo MT Cell Viability Assay in HepG2 cells - 32 hour (AID 1224877). Further: nearly all actives have a fitted effect of over 55% in size. An outline of the steps: (§5)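 qHTS, HepG2, 600 cells/well, RealTime-Glo (NanoLuc + prosubstrate) added with cells; 5 h preincubation; DMSO compound addition; 37 C; luminescence at 0/8/16/24/32/40 h.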
A short description of assay [7]: A CellTox Green Cytotoxicity Assay to monitor cytotoxicity in HepG2 cells - 24 hour (AID 1224878). Further: nearly all actives have a fitted effect of over 45% in size. An outline of the steps:
as §4

A short description of assay [8]: A CellTox Green Cytotoxicity Assay to monitor cytotoxicity in HepG2 cells - 40 hour (AID 1224879). Further: nearly all actives have a fitted effect of over 40% in size. The essentials: as §4
The nature of assay [9]: A CellTox Green Cytotoxicity Assay to monitor cytotoxicity in HEK293 cells - 32 hour (AID 1224881). Further: nearly all actives have a fitted effect of over 40% in size. An outline of the steps: as §1
Assay [10] in a line: A CellTox Green Cytotoxicity Assay to monitor cytotoxicity in HepG2 cells - 0 hour (AID 1224882). Further: nearly all actives have a fitted effect of over 35% in size. An outline of the steps: as §4
Assay [11] is described as follows: A CellTox Green Cytotoxicity Assay to monitor cytotoxicity in HepG2 cells - 32 hour (AID 1224883). Further: nearly all actives have a fitted effect of over 50% in size. The essentials:
as §4

The nature of assay [12]: A CellTox Green Cytotoxicity Assay to monitor cytotoxicity in HEK293 cells - 8 hour (AID 1224884). Further: nearly all actives have a fitted effect of over 35% in size. The essentials: as §1
A short description of assay [13]: qHTS RealTime-Glo MT Cell Viability Assay in HepG2 cells - 16 hour (AID 1224885). Further: nearly all actives have a fitted effect of over 50% in size. An outline of the steps:
as §5

The nature of assay [14]: A CellTox Green Cytotoxicity Assay to monitor cytotoxicity in HEK293 cells - 16 hour (AID 1224888). Further: nearly all actives have a fitted effect of over 35% in size. An outline of the steps: as §1
Assay [15] in a line: A CellTox Green Cytotoxicity Assay to monitor cytotoxicity in HepG2 cells - 8 hour (AID 1224890). Further: nearly all actives have a fitted effect of over 45% in size. An outline of the steps: as §4
Assay [16] is described as follows: qHTS RealTime-Glo MT Cell Viability Assay in HEK293 cells - 0 hour (AID 1224880). An outline of the steps:
as §3

Assay [17] in a line: qHTS RealTime-Glo MT Cell Viability Assay in HEK293 cells - 24 hour (AID 1224886). Further: nearly all actives have a fitted effect of over 50% in size. Further: potency means the concentration at half of the fitted maximal effect. The essentials: as §2
The nature of assay [18]: qHTS RealTime-Glo MT Cell Viability Assay in HEK293 cells - 8 hour (AID 1224887). Further: nearly all actives have a fitted effect of over 50% in size. Further: potency means the concentration at half of the fitted maximal effect. An outline of the steps:
as §3

The nature of assay [19]: qHTS RealTime-Glo MT Cell Viability Assay in HepG2 cells - 0 hour (AID 1224889). Further: nearly all actives have a fitted effect of over 50% in size. The essentials: as §5
Assay [20] can be described thus: qHTS RealTime-Glo MT Cell Viability Assay in HepG2 cells - 8 hour (AID 1224873). Further: nearly all actives have a fitted effect of over 55% in size. The essentials: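 Real-time viability: cells seeded at 600 per well together with NanoLuc and cell-permeant prosubstrate, compounds added after 5 h incubation. Luminescence tracked at 0, 8, 16, 24, 32 and 40 h of exposure.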
On the % scale 0 is the no-effect control and ±100 the full control effect.

For the molecule `Cc1nc(N)nc(N)c1-c1ccc(Cl)c(Cl)c1`, the Potency result in assay [1], in assay [2], in [4], in assay [5], in assay [6] and in assay [7] was “inactive” each time. In addition, the Potency result in [8], in assay [9], in assay [10], in [11], in [12] and in [14] was “inactive” throughout. In addition, in [15], the Potency entry was “inactive”. In addition, the Potency in [3] was 1.07 µM (active). Moreover, the molecule was classed as inactive in assay [13].
Consider `Cc1cc2c(s1)Nc1ccccc1N=C2N1CCN(C)CC1`, for which the Potency entry in [1], in [2], in assay [4], in assay [5], in [7] and in assay [8] was “inactive” throughout. Also, the Potency result in [11], in assay [12], in [17], in assay [18], in [14] and in [19] was “inactive” throughout. In addition, the Potency entry in assay [15] is “inactive”. Also, the max response in [3] was 3.41%. In addition, the molecule was called inactive in assay [16] and in assay [13].
Turning to `O=Cc1ccc(O)c(O)c1O`, the Potency entry in [1], in assay [2], in assay [4], in [5], in [6] and in assay [9] was “inactive” in each case. For the same molecule, the Potency entry in [12], in assay [17], in assay [18], in [14], in assay [19] and in assay [15] was “inactive” in each case. For the same molecule, in assay [3], the max response was 1.24%. For the same molecule, the molecule was called inactive in assay [13].
Take `CCCNC(C)(C)COC(=O)c1ccccc1`: the Potency entry in assay [1], in [2], in [5], in assay [7], in assay [8] and in [9] was “inactive” in each case. Moreover, the Potency entry in assay [10], in assay [12], in assay [17], in assay [18], in [14] and in assay [19] was “inactive” each time. For the same molecule, in assay [15], the Potency result was “inactive”. The call in assay [20] and in assay [13] was inactive. Also, in assay [3], the max response is 2.27%.
Turning to `COc1cc(N)c(Cl)cc1C(=O)NC1CCN(Cc2ccccc2)CC1`, the Potency entry in assay [1], in assay [4], in assay [5], in assay [6], in assay [7] and in [8] was “inactive” in each case. Besides, the Potency entry in assay [9], in assay [10], in [11], in [12], in assay [14] and in [15] was “inactive” each time. Also, the Potency in [2] was 19 µM (active); in assay [3] it was 19 µM (active); in assay [17] it was 19 µM (active); in assay [18] it was 21.3 µM (active). For the same molecule, the call in assay [13] was inactive.
For the molecule `CCC(=O)O[C@]1(C(=O)SCF)[C@H](C)C[C@H]2[C@@H]3C[C@H](F)C4=CC(=O)C=C[C@]4(C)[C@@]3(F)[C@@H](O)C[C@@]21C`, the Potency entry in assay [1], in assay [2], in assay [4], in [5], in [6] and in assay [7] was “inactive” in each case. For the same molecule, the Potency result in assay [8], in assay [9], in assay [10], in assay [11], in assay [12] and in assay [17] was “inactive” throughout. In addition, the Potency entry in assay [18], in [14], in [19] and in [15] was “inactive” in each case. In addition, the max response in assay [3] is 2.57%. The call in assay [16] and in assay [13] was inactive.
For the molecule `CCc1cc2cc(OC)c(OC)cc2c(Cc2ccccc2)n1`, the Potency entry in assay [1], in assay [6], in [9], in assay [12] and in assay [19] was “inactive” each time. The Potency in [2], in assay [3], in assay [17] and in [18] was 16.9 µM (active) throughout. Also, the outcome in assay [20], in [16] and in assay [13] was inactive.
Consider `COc1ccc(Nc2ccc(OC)cc2)cc1`, for which the Potency result in assay [1], in assay [4], in assay [5], in [6], in assay [7] and in [8] was “inactive” in each case. Moreover, the Potency result in assay [9], in assay [10], in assay [11], in [12], in assay [14] and in assay [19] was “inactive” throughout. Moreover, in assay [15], the Potency entry was “inactive”. Also, the Potency in [3] was 28.1 µM (active); in assay [18] it was 14.1 µM (active). In assay [13], the molecule was called inactive.
Consider `Nc1ccc(Oc2ccc(N)c(N)c2)cc1`, for which the Potency result in assay [1], in [4], in assay [5], in [6], in assay [9] and in assay [10] was “inactive” in each case. The Potency entry in assay [12], in assay [14] and in assay [15] was “inactive” in each case.
